Measurements from PubChem BioAssay (NCATS).
Inconclusive results are not listed. Activity calls are given as the source filed them. The call rests on the fitted dose curve; in most records, active means well fitted inhibition curve with a large enough effect; inconclusive means small, poorly fitted or top-dose-only effect; inactive means flat fitted curve, though single readings scatter.

Experiments:
Assay in all cases: Cytotoxic Profiling of Annotated Libraries Using Quantitative High-Throughput Screening (AID 1296008); further: nearly all actives have a fitted effect of over 60% in size
Conditions in all cases: Five cell lines viability, CellTiter-Glo ATP luminescence, 48-72 h; max response: stronger effect = lower value
CRL-7250 = system: CRL-7250
How it was run: (§1)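 Compounds were pin-transferred onto cells and incubated 48 or 72 hr at 37 degree Celsius, 95% humidity. CellTiter-Glo was added, plates sat 10 min at room temperature, then ATP-coupled luminescence was imaged as the viability read-out.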

HEK293 = system: HEK293
How it was run: as §1

HaCat = system: HaCat
How it was run: as §1

KB-3-1 = system: KB-3-1
How it was run: as §1

NIH3T3 = system: NIH3T3
How it was run: as §1

Measured: max response
On the % scale 0 is the no-effect control and ±100 the full control effect.

CC(C)[C@@H](C(=O)O)N1Cc2c(cc(O)c3c2O[C@]2(C3)[C@H](C)CCC3C(C)(C)[C@H](O)[C@H](O)C[C@@]32C)C1=O (stereo not given in full)
inactive: CRL-7250 2.63% | HEK293 -15% | HaCat 2.56% | KB-3-1 3.13% | NIH3T3

C=CC(C)(O)CCC1C(C)(O)CCC2C(C)(C)CCCC21C (stereo not given)
inactive: CRL-7250 -9.7% | HEK293 -3.72% | HaCat 3.9% | KB-3-1 9.64% | NIH3T3

COc1ccc(/C=C/C(N)=O)cc1OC
inactive: CRL-7250 | HEK293 3.65% | HaCat | KB-3-1 | NIH3T3 3.68%

CC1OC(OC2C(OC3C(O[C@H]4CC[C@@]5(C)C(CC[C@]6(C)C5C(=O)CC5=C7CC(C)(C)CC(O)[C@]7(C)CC[C@]56C)C4(C)C)OC(C(=O)O)C(O)C3O)OCC(O)C2O)C(O)C(O)C1O (stereo not given in full)
inactive: CRL-7250 0.224% | HEK293 2.58% | HaCat | KB-3-1 | NIH3T3 -0.899%

COc1cc(OC)cc(-c2ccc3c(-c4ccc(F)cc4)[nH]nc3n2)c1
inactive: CRL-7250 | HEK293 -28% | HaCat | KB-3-1 | NIH3T3 0.976%

C=C(C)[C@@H]1CC[C@]2(CO)CC[C@]3(C)[C@H](CC[C@@H]4[C@@]5(C)CC[C@H](O)C(C)(C)[C@@H]5CC[C@]43C)[C@@H]12
inactive: CRL-7250 1.98% | HEK293 3.79% | HaCat 2.42% | KB-3-1 | NIH3T3

COC(=O)C1=COC(O[C@@H]2O[C@H](CO)[C@@H](O)[C@H](O)[C@H]2O)/C(=C\COC(=O)/C=C/c2ccccc2)C1CC(=O)OCCc1ccc(O)cc1 (stereo not given in full)
inactive: CRL-7250 -7.39% | HEK293 -5.04% | HaCat | KB-3-1 | NIH3T3

C=C1C(=O)O[C@@H]2/C=C(\C)CC/C=C(\C(=O)O[C@@H]3O[C@H](CO)[C@@H](O)[C@H](O)[C@H]3O)CC[C@@H]12
inactive: CRL-7250 4.73% | HEK293 -0.494% | HaCat | KB-3-1 -8.71% | NIH3T3 -22.6%

CC(C)[C@@](O)(c1ccc2cc(OC(F)F)c(OC(F)F)cc2c1)c1cn[nH]n1
inactive: CRL-7250 -0.82% | HEK293 -10.2% | HaCat -0.148% | KB-3-1 5.26% | NIH3T3

CC1(C)CC[C@]2(C(=O)O[C@@H]3O[C@H](CO)[C@@H](O)[C@H](O)[C@H]3O)CC[C@]3(C)C(=CCC4[C@@]5(C)C[C@@H](O)[C@H](O)[C@@](C)(CO)C5[C@H](O)C[C@]43C)C2C1 (stereo not given in full)
inactive: CRL-7250 -10.1% | HEK293 -14.5% | HaCat | KB-3-1 -2.95% | NIH3T3

N#Cc1cccc(-c2c[nH]c3ncnc(N4CCOCC4)c23)c1
inactive: CRL-7250 | HEK293 -6.95% | HaCat | KB-3-1 -3.64% | NIH3T3

COc1ccc(/C=C/C(=O)O[C@@H]2[C@@H](O)[C@@H](O)[C@H](O[C@H]3[C@@H]4C=CO[C@@H](O[C@@H]5O[C@H](CO)[C@@H](O)[C@H](O)[C@H]5O)[C@@H]4[C@@]4(CO)O[C@@H]34)O[C@H]2C)cc1
inactive: CRL-7250 -8.85% | HEK293 -4.15% | HaCat | KB-3-1 1.26% | NIH3T3 0.471%

O=C(CC1CC(c2ccc(F)cc2F)=NO1)N1CCOCC1 (stereo not given)
inactive: CRL-7250 -1.82% | HEK293 4.11% | HaCat | KB-3-1 -13.2% | NIH3T3 -0.0344%

CC(C)(Oc1ccc(-c2nc3cc(Cl)ccc3s2)cc1)C(=O)O
inactive: CRL-7250 | HEK293 -8.75% | HaCat | KB-3-1 5.1% | NIH3T3

CC(=O)/C=C/C1(O)C(C)(C)CC(O)CC1(C)O (stereo not given)
inactive: CRL-7250 -6.38% | HEK293 -4.83% | HaCat | KB-3-1 | NIH3T3

Cc1ccc([C@@H]2CC=C(C(=O)O)[C@H](c3ccc(C(C)(C)C)cc3)N2S(=O)(=O)c2ccc(C)cc2)cc1
inactive: CRL-7250 | HEK293 -30.1% | HaCat | KB-3-1 3.45% | NIH3T3

CC1(CO)CCCC2(C)C3COC(=O)C3=CC(O)C12 (stereo not given)
inactive: CRL-7250 1.03% | HEK293 -8.01% | HaCat -5.37% | KB-3-1 | NIH3T3

COc1cc(Cc2cnc(N)nc2N)c(C(C)C)cc1OC
inactive: CRL-7250 -4.26% | HEK293 | HaCat -0.359% | KB-3-1 4.42% | NIH3T3 3.87%

C=C1CCC2C(C)(C)CCC[C@]2(C)[C@H]1CC/C(C)=C/C(=O)O (stereo not given in full)
inactive: CRL-7250 | HEK293 -1.43% | HaCat | KB-3-1 -7.37% | NIH3T3 2.18%

CN1CCN(C(=O)c2cc3cc(Cl)ccc3[nH]2)CC1
inactive: CRL-7250 -2.46% | HEK293 -8.86% | HaCat | KB-3-1 -0.0663% | NIH3T3

OCC1OC(Oc2cc(O)cc(/C=C/c3ccc(OC4OC(CO)C(O)C(O)C4O)cc3O)c2)C(O)C(O)C1O (stereo not given)
inactive: CRL-7250 | HEK293 3.22% | HaCat | KB-3-1 5.55% | NIH3T3 0.921%

COc1ccc(C(=O)OC2C3C=COC(OC4OC(CO)C(O)C(O)C4O)C3C3(CO)OC23)cc1OC (stereo not given)
inactive: CRL-7250 -2.32% | HEK293 1.41% | HaCat | KB-3-1 3.28% | NIH3T3 -4.72%

CC(C)c1ccc2c(c1)[C@H](O)CC1[C@@](C)(C(=O)O)CCC[C@]21C (stereo not given in full)
inactive: CRL-7250 -0.592% | HEK293 -18.5% | HaCat -16.8% | KB-3-1 -0.988% | NIH3T3

COc1ccc(/C=C/C(=O)N2CCCC2)cc1
inactive: CRL-7250 1.09% | HEK293 2.31% | HaCat | KB-3-1 2.27% | NIH3T3 -2.69%

C=C1CC[C@]2(C(=O)O[C@@H]3O[C@H](CO)[C@@H](O)[C@H](O)[C@H]3O)CC[C@]3(C)C(=CCC4[C@@]5(C)C[C@H](O)[C@@H](O[C@@H]6O[C@H](C(=O)O)[C@@H](O)[C@H](O)[C@H]6O)[C@](C)(C=O)C5CC[C@]43C)C2C1 (stereo not given in full)
inactive: CRL-7250 4.09% | HEK293 -16.5% | HaCat -21.8% | KB-3-1 9.97% | NIH3T3

C/C=C1/CC2C(=O)Nc3cc(O)c(OC)cc3C(=O)N2C1 (stereo not given)
inactive: CRL-7250 -13.4% | HEK293 2.7% | HaCat | KB-3-1 9.54% | NIH3T3

C=C1C(=O)O[C@@H]2CC(C)=C([C@@H](C)CCCOC(C)=O)[C@@H](O)[C@H]12
inactive: CRL-7250 0.455% | HEK293 1.32% | HaCat | KB-3-1 6.41% | NIH3T3

Nc1nc2c(nc(Sc3ccc(Cl)cc3)n2[C@@H]2O[C@@H]3COP(=O)(O)O[C@H]3[C@H]2O)c(=O)[nH]1
inactive: CRL-7250 1.71% | HEK293 1.54% | HaCat -3.37% | KB-3-1 | NIH3T3

Oc1ccc(CC2NCCc3cc(O)c(O)cc32)cc1 (stereo not given)
inactive: CRL-7250 4.94% | HEK293 -11.9% | HaCat 1.1% | KB-3-1 1.59% | NIH3T3

CC(=O)OC1C(CO)OC(O[C@H]2[C@H](OC(=O)[C@]34CCC(C)(C)C[C@H]3C3=CCC5[C@@]6(C)CC[C@H](O[C@@H]7O[C@H](C(=O)O)[C@@H](O)[C@H](O[C@@H]8OC[C@@H](O)[C@H](O)[C@H]8O)[C@H]7O[C@@H]7O[C@H](CO)[C@H](O)[C@H](O)[C@H]7O)[C@@](C)(C=O)C6CC[C@@]5(C)[C@]3(C)C[C@H]4O)O[C@H](C)[C@H](OC3OC(C)C(OC4OCC(O)C(O)C4O)C(O)C3O)[C@@H]2O)C(O)C1O (stereo not given in full)
inactive: CRL-7250 -0.582% | HEK293 -1.35% | HaCat | KB-3-1 | NIH3T3

CC1(C(=O)O)CCCC2(C)C3CCC4CC3(CCC12)CC4(O)CO (stereo not given)
inactive: CRL-7250 1.56% | HEK293 -16.5% | HaCat | KB-3-1 5.7% | NIH3T3 0.753%

CC(C(=O)Nc1cc(C#N)ccc1CCCC(=O)O)c1ccc(F)c2ccccc12 (stereo not given)
inactive: CRL-7250 -4.54% | HEK293 -6.85% | HaCat -4.32% | KB-3-1 5.51% | NIH3T3

C=C1CCC2(C(=O)OC3OC(CO)C(O)C(O)C3O)CCC3(C)C(=CCC4C5(C)CCC(OC6OC(CO)C(OC7OC(C)C(O)C(O)C7O)C(OC7OCC(O)C(O)C7O)C6O)C(C)(C)C5CCC43C)C2C1 (stereo not given)
inactive: CRL-7250 4.25% | HEK293 -4.7% | HaCat | KB-3-1 3.47% | NIH3T3 -2.38%

CCC(C)/C=C(C)/C=C/C1=CC2=C(Cl)C(=O)C(C)(OC(C)=O)C(=O)C2=CN1C(CCCN=C(N)N)C(=O)O (stereo not given)
inactive: CRL-7250 -3.35% | HEK293 3% | HaCat | KB-3-1 7.97% | NIH3T3 -0.868%

CC1(C)CC[C@]2(C(=O)O)[C@H](O)C[C@]3(C)C(=CCC4[C@@]5(C)CC[C@H](O[C@@H]6OC[C@@H](O)[C@H](O)[C@H]6O)[C@@](C)(C(=O)O)C5CC[C@]43C)[C@@H]2C1 (stereo not given in full)
inactive: CRL-7250 -5.63% | HEK293 0.0666% | HaCat | KB-3-1 9.63% | NIH3T3 0.796%

CC(C)NC(=O)c1ccc(C#Cc2ccncc2)cn1
inactive: CRL-7250 -8.3% | HEK293 -19.1% | HaCat | KB-3-1 | NIH3T3

Cc1ccc(C)c(S(=O)(=O)n2cnc3ccccc32)c1
inactive: CRL-7250 -12.1% | HEK293 -10.9% | HaCat | KB-3-1 | NIH3T3

C[C@H]1[C@@H](O)[C@H](O)C2[C@]3(C)C([C@@H](O)[C@H]4OC(=O)[C@@H]1[C@@]24C)[C@](C)(O)C=C[C@H]3O[C@@H]1O[C@H](CO)[C@@H](O)[C@H](O)[C@H]1O (stereo not given in full)
inactive: CRL-7250 0.954% | HEK293 -1.06% | HaCat -2.23% | KB-3-1 8.84% | NIH3T3

CC1=CC(=O)CC(C)(C)C1/C=C/C(C)OC1OC(COC2OCC(O)C(O)C2O)C(O)C(O)C1O (stereo not given)
inactive: CRL-7250 0.665% | HEK293 -4.28% | HaCat -0.25% | KB-3-1 9.19% | NIH3T3
